Measurements published in PubChem BioAssay.
Active and inactive are the calls of the source.

What was measured:
[1] = small molecules captured by biotinylated probe aFSTL3 – biochemical, small-molecule microarray, fluorescence 635/667, stem cell growth factor project, primary screen (AID 1064); conditions: higher = more signal;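 note: measures binding of the biotinylated anti-FSTL3 antibody to printed compounds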
[2] = binders from COS7 lysate, DM2A8 probe, primary screen, torsin A project, cell lysate, small-molecule microarray, fluorescence 635/667 (AID 1065); conditions: higher = more signal, COS7 lysate expressing mutant human TOR1A
[3] = small molecules captured by biotinylated probe aFGF2 – biochemical, small-molecule microarray, fluorescence 635/667, stem cell growth factor project, primary screen (AID 1067); conditions: higher = more signal;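 note: measures binding of biotinylated aFGF2 protein to printed compounds on slides; z-score merges feature fluorescence and signal-to-noise across triplicate slides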
[4] = small molecules captured by biotinylated probe aFGF10 – biochemical, small-molecule microarray, fluorescence 635/667, stem cell growth factor project, primary screen (AID 1071); conditions: higher = more signal;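 note: score merges 667 nm spot intensity and signal to noise from triplicate slides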
[5] = biological target: Neurogenic locus notch homolog protein 2 (Homo sapiens) (UniProt Q04721); test: small molecules binding Notch2 protein – biochemical, small-molecule microarray, 635 nm fluorescence, stem cell growth factors, primary screen (AID 1073); conditions: higher = more signal
Sequence of Neurogenic locus notch homolog protein 2 (Homo sapiens) (Q04721 whole entry, looked up, canonical isoform): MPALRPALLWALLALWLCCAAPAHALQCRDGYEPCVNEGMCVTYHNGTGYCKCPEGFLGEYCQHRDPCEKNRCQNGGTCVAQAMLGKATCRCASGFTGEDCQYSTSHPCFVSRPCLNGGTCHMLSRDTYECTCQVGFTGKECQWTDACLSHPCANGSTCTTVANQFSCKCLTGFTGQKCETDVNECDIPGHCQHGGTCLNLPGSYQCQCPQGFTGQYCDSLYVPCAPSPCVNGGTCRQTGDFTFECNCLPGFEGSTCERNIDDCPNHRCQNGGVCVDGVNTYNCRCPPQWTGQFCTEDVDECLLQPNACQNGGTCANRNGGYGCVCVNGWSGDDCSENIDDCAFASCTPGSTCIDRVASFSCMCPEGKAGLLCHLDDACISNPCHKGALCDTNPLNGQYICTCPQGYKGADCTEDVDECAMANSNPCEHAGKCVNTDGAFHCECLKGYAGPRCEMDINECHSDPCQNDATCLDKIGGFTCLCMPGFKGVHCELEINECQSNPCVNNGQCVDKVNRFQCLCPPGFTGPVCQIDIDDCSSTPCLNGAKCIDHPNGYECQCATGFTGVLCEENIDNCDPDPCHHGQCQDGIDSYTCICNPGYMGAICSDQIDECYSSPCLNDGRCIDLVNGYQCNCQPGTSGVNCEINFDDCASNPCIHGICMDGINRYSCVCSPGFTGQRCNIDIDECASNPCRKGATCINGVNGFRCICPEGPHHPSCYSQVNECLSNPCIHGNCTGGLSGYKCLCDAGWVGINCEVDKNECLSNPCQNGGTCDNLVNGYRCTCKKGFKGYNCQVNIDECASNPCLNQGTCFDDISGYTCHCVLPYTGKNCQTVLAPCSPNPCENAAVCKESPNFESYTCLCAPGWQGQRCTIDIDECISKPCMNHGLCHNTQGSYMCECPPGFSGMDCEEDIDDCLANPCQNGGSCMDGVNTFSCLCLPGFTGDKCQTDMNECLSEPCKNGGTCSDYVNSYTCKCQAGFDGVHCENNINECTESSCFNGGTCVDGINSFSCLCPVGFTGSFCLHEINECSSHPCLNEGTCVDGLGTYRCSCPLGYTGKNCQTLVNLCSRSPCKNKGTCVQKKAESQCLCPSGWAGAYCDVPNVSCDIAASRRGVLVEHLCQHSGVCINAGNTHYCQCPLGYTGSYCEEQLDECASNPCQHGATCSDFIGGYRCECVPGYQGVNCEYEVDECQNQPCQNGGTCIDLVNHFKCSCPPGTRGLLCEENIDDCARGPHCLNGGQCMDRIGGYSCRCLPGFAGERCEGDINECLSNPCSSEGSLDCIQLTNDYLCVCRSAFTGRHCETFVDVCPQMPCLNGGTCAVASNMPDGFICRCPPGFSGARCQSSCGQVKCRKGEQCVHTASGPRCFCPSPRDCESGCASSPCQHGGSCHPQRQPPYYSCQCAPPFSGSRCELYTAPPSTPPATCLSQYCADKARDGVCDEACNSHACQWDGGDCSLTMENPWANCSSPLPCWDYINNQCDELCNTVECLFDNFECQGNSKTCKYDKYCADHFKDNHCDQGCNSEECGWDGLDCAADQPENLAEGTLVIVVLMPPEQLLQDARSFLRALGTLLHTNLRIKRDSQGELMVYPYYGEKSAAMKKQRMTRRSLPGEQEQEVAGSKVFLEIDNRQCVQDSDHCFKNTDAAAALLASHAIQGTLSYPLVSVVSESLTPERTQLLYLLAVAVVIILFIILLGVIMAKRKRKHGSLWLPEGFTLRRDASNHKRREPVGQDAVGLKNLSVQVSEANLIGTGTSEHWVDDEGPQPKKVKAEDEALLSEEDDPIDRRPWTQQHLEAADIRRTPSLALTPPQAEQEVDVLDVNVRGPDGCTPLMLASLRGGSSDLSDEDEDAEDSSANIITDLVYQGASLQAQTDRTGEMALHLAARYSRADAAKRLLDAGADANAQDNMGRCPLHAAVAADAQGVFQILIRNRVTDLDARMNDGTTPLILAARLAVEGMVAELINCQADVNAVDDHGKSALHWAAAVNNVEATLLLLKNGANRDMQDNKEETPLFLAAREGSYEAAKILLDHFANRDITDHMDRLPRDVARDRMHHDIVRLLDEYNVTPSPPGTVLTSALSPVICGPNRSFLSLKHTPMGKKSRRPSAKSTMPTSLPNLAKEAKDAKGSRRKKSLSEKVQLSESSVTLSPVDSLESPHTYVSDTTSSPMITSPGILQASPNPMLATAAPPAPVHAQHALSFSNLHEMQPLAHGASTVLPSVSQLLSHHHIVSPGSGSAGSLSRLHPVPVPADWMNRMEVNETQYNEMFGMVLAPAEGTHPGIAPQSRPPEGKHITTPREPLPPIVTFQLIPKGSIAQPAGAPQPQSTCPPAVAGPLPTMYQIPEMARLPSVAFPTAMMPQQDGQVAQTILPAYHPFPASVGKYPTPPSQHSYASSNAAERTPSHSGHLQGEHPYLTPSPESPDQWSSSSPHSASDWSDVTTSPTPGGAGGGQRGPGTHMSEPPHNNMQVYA

[6] = biological target: Pro-neuregulin-1, membrane-bound isoform (Homo sapiens) (UniProt Q02297); test: small molecules binding neuregulin-1 protein – biochemical, small-molecule microarray, fluorescence 635/667, psychiatric disease protein project, primary screen (AID 1075); conditions: NRG1 binding, 635 nm fluorescence, higher = more signal;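 note: score combines 667 nm spot fluorescence with signal to noise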
Sequence of Pro-neuregulin-1, membrane-bound isoform (Homo sapiens) (Q02297 whole entry, looked up, the tested form may be a part, canonical isoform): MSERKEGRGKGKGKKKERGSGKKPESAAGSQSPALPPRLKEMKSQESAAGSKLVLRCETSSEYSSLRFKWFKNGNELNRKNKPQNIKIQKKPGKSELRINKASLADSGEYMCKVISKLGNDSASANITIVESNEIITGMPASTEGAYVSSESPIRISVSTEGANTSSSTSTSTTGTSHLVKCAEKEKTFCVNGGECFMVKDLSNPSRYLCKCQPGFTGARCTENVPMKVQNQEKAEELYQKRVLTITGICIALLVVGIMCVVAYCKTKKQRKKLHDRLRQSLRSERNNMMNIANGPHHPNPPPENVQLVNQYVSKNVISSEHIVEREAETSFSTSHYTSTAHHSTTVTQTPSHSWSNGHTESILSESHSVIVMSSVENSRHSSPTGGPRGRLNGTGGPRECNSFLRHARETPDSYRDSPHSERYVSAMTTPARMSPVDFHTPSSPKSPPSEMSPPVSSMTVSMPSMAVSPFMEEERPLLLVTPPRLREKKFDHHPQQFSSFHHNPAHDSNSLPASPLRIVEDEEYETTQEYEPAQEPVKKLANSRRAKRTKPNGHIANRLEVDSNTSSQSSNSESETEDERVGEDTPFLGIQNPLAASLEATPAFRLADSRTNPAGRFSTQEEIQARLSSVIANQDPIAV

[7] = tested on: Neuregulin-1 EGF-like domain; test: small molecules binding NRG1 EGF domain – biochemical, small-molecule microarray, 635 nm fluorescence, primary screen (AID 1081); conditions: higher = more signal;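 note: binding of the protein to compounds printed on small-molecule microarray slides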
[8] = FRG1 expression reporter modulators in myotubes – cell-based, C2C12 myotubes, firefly/Renilla luciferase, luminescence, FRG1 inhibition for FSHD, primary screen (AID 1084); conditions: FRG1 promoter luciferase, higher = more signal, called active from +8 up or from −8 down
[9] = small molecules captured by biotinylated probe aFST – biochemical, small-molecule microarray, fluorescence 635/667, stem cell growth factor project, primary screen (AID 1086); conditions: higher = more signal;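 note: score merges 667 nm fluorescence with signal-to-noise of each printed compound spot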
[10] = binders of probe aHhip on microarray, primary screen, stem cell growth factor project, biochemical, small-molecule microarray, fluorescence 635/667 (AID 1087); conditions: higher = more signal;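 note: score merges spot fluorescence at 667nm with spot signal to noise ratio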

Compound	composite z-score [1]	composite z-score [2]	composite z-score [3]	composite z-score [4]	composite z-score [5]	composite z-score [6]	composite z-score [7]	z-score [8]	composite z-score [9]	composite z-score [10]
C[C@]1(C(=O)NCCN2CCOCC2)c2ccccc2C(=O)N(Cc2ccccc2)[C@H]1c1ccc(CO)cc1	-0.0452	0.789	0.0008	-0.425	-0.522	1.35	1.26	-0.351 (inactive)	-0.352	-0.0346
O=C1c2ccccc2[C@@]2(Cc3ccccc3N(CC(F)(F)F)C2=O)[C@H](c2ccc(CO)cc2)N1C1CCCCC1	-0.2	0.438	-0.0199	0.354	0.455	0.492	1.47	-0.555 (inactive)	-0.415	-0.0618
O=C1C[C@@](C(=O)NCCN2CCOCC2)(c2ccc([N+](=O)[O-])cc2)[C@@H](c2ccc(CO)cc2)N1C1CCCCC1	0.224	0.657	0.11	0.26	0.576	0.548	1.25	0.292 (inactive)	0.133	0.0053
CN(C)CCCC[C@@H]1NC(=O)[C@@H]2C[C@H](C(=O)NCCCCCNC(=O)CS)[C@H](c3ccc(O)cc3)N2C1=O	0.174	0.522	0.0918	0.429	0.728	0.264	1.22	0.47 (inactive)	-0.0694	0.382
COc1ccc([Si](C)(C)[C@H]2[C@H](CCO)O[C@@]3(C(=O)N(Cc4ccccc4)c4ccc(N5C(=O)c6cccc7cccc5c67)cc43)[C@@H]2C)cc1	0.334	-0.173	-0.144	0.0626	-0.0844	0.48	0.836	-1.3 (inactive)	-0.268	3.71
CCN1C(C)=C(C(=O)OC)[C@@H](c2ccccc2)N2C(=O)[C@@]3(C(=O)OC)O[C@@]12[C@@H]1C(=O)N(c2ccccc2)C(=O)[C@@H]13	-0.418	0.833	-0.0924	0.877	1.14	0.75	0.892	-0.909 (inactive)	0.585	0.122
O=C(NCc1ccccc1)[C@@]1(Cc2ccccc2)COC(c2ccc(OCCCO)cc2)=N1	0.618	0.0094	-0.255	0.0532	0.46	1.51	1.19	-3.27 (inactive)	0.792	0.113
CC(=O)NCCCC[C@@H]1NC(=O)[C@H]2C[C@@H](C(=O)NCCCCCCN(C)C)[C@@H](c3cccc(OCCO)c3)N2C1=O	0.0256	2.05	0.0996	1.24	1.54	0.681	1.35	2.92 (inactive)	0.861	0.0053
COc1ccc(NN2C(C(O)c3cc(OC)c(OC)c(OC)c3)C=CC3C(=O)N(C4CCCCC4)C(=O)C32)cc1 (stereo not given)	0.833	-0.194	0.123	0.767	1.63	1.09	1.07	1.02 (inactive)	1.51	0.0734
CCCN1C(=O)[C@@]2(CCS(=O)(=O)c3ccccc3)N=C(c3ccc(OCCCO)cc3)O[C@H]2c2ccccc21	0.309	0.437	0.0127	0.136	0.728	1.72	1.36	-3.15 (inactive)	0.328	0.0722
COC(=O)Cn1c(C(=O)N2CCCC2)cc2c1C[C@H]1CN(C(=O)c3ccccc3)[C@@](Cc3ccccc3)(C(=O)OC)[C@@H]21	0.0841	-0.0841	0.0915	0.381	1.56	1.96	1.17	1.07 (inactive)	0.76	-0.119
C[N+](C)(C)CCCCNC(=O)[C@@H]1C[C@@H]2C(=O)N3CCC[C@H]3C(=O)N2[C@@H]1c1cccc(OCCO)c1	-0.215	1.3	-0.148	0.712	-0.145	0.837	1.03	1.19 (inactive)	0.209	0.171
C=C(CCCC)C(=O)CC[C@@H](OC(C)=O)c1ccccc1OCCO	0.286	0.844	-0.177	-0.34	-0.975	-0.52	-0.37	-2.26 (inactive)	-0.488	-0.0645
CO[C@]12C=C(Br)[C@@H](C[C@@H]1c1ccccc1)[C@@]1(CO1)C2=O	-0.407	0.215	-0.0336	0.229	0.308	-0.115	-0.356	-0.358 (inactive)	0.0254	0.0274
C=C(COC)/C(=C/C[C@H](OC(C)=O)c1ccc(OCCO)cc1)c1cnc2ccccc2c1	0.0732	0.0548	0.0001	0.765	1.41	-0.0967	0.99	0.345 (inactive)	0.372	0.176
Cc1ccccc1C(O)C1C=CC2C(=O)N(c3ccccc3)C(=O)C2N1Nc1ccc(C#N)cc1 (stereo not given)	0.834	1.46	0.429	1.15	1.63	1.91	1.25	-1.25 (inactive)	1.96	-0.111
O=C1O[C@H](c2ccccc2)[C@H](c2ccccc2)N2[C@H]1[C@@H](C(=O)Nc1nc3ccccc3s1)[C@]1(C(=O)Nc3ccc(C#CC4=CCCCC4)cc31)[C@H]2c1ccccc1OCCO	-0.572	0.255	0.0075	0.552	1.16	1.59	1.06	0.59 (inactive)	0.459	-0.0726
